Experiments:
Assay in all cases: log2 ratio of Biotin-Ahx-Ub-VS probe labelling (fragment/DMSO); higher = less target engagement (more negative = stronger competition), active = hit call of the paper (q ≤ 0.05, log2 ratio ≤ -1)
Conditions in all cases: compound concentration: 200 uM; treatment time: 3 h
USP9X = USP9X (UniProt Q93008)
In short: (§1)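 HEK293T lysate (495 µg per sample, in Tris/CHAPS/IGEPAL buffer with protease inhibitors) was exposed in triplicate for 3 h to fragment at 200 µM or to vehicle, then to Biotin-Ahx-Ub-VS at 0.5 µM final for 1 h. Labelled DUBs were enriched on NeutrAvidin, digested with LysC and trypsin, and analysed by diaPASEF LC-MS/MS. Spectronaut label-free quantities were normalised to the global median, and values are average log2 ratios of fragment over vehicle from an unpaired t-test. Only proteins with ≥2 unique peptides were used.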

UniProt O00487 = biological target: UniProt O00487
In short: as §1

UniProt O00507 = biological target: UniProt O00507
In short: as §1

UniProt P51784 = biological target: UniProt P51784
In short: as §1

UniProt Q5T2D3 = biological target: T1, UniProt Q5T2D3
T1 sequence (whole entry): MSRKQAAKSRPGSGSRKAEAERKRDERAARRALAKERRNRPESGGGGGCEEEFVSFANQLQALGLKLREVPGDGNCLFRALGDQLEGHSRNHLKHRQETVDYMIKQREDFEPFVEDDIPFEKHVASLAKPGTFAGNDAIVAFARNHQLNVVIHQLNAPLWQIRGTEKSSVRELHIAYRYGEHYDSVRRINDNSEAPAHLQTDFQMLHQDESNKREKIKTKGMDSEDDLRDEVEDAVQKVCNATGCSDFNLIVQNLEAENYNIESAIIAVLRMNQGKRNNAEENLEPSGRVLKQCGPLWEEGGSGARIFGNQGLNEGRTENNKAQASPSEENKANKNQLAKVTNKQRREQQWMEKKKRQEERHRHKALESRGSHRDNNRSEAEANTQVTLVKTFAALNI
In short: as §1

UniProt Q8TE49 = biological target: T2, UniProt Q8TE49
T2 sequence (whole entry): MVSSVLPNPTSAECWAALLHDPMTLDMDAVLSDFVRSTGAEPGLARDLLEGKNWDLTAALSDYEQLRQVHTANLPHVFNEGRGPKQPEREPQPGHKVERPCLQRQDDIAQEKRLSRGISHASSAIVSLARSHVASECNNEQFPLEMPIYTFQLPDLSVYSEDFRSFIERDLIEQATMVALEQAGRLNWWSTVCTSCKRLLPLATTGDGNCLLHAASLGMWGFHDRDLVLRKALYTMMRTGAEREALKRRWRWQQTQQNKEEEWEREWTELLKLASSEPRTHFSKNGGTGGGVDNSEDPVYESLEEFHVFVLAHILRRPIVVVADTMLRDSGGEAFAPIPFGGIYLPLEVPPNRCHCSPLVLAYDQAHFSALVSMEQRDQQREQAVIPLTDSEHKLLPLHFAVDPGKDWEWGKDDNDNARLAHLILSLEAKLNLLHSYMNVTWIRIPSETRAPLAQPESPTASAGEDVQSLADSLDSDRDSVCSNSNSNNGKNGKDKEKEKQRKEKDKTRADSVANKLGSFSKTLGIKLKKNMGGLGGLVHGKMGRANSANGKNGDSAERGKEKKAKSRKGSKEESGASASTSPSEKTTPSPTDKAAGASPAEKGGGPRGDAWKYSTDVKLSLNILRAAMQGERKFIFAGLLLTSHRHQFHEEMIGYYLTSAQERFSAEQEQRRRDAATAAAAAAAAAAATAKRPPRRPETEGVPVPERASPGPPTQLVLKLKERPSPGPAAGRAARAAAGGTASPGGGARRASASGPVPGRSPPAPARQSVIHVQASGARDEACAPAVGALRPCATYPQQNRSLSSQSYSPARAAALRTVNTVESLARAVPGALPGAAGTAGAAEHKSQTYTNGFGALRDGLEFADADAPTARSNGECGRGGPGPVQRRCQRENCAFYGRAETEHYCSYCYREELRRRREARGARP
In short: as §1

UniProt Q9P2H5 = biological target: T3, UniProt Q9P2H5
T3 sequence (whole entry): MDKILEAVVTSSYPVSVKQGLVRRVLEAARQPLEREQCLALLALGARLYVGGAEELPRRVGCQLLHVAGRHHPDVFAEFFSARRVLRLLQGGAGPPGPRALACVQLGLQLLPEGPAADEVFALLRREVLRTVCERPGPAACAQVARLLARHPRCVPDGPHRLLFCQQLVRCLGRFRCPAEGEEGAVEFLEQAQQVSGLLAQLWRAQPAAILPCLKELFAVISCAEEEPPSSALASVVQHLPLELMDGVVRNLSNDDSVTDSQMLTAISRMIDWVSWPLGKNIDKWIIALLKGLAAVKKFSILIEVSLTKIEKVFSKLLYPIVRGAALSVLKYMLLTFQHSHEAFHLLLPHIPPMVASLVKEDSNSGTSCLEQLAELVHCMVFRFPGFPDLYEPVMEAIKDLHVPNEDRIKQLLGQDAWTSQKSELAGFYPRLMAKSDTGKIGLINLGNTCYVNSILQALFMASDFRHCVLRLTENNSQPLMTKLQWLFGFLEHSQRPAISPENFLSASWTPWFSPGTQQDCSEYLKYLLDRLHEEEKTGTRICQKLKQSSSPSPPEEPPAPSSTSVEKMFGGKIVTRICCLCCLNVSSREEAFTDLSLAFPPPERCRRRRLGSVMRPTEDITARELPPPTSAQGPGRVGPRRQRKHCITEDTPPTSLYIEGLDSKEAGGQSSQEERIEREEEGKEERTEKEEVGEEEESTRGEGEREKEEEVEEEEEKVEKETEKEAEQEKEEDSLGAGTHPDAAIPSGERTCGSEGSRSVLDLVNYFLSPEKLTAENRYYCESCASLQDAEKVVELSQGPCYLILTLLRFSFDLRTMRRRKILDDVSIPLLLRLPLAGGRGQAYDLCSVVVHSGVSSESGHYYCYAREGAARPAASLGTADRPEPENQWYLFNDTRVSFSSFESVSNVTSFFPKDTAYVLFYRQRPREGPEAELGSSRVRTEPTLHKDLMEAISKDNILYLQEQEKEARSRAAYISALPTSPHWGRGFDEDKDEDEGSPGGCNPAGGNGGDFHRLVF
In short: as §1

UniProt Q9UGI0 = biological target: T4, UniProt Q9UGI0
T4 sequence (whole entry): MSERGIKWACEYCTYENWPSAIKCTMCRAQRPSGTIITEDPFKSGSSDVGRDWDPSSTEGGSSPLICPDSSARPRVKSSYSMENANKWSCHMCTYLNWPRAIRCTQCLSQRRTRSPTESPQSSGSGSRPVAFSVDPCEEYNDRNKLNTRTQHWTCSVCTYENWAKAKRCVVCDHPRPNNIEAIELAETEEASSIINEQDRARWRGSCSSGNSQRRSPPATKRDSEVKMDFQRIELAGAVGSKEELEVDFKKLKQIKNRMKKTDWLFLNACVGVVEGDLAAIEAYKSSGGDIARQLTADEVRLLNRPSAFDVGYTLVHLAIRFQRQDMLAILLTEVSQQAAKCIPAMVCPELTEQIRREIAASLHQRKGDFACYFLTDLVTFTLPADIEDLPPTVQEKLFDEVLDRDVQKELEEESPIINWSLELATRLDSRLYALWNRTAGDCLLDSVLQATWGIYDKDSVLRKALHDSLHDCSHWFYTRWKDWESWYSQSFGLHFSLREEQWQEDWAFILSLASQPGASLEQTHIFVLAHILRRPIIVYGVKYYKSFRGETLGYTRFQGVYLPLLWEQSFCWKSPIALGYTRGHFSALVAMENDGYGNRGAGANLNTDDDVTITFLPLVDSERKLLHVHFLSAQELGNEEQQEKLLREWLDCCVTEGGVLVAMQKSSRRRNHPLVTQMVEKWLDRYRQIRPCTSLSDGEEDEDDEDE
In short: as §1

YOD1 = biological target: T5, YOD1 (UniProt Q5VVQ6)
T5 sequence (whole entry): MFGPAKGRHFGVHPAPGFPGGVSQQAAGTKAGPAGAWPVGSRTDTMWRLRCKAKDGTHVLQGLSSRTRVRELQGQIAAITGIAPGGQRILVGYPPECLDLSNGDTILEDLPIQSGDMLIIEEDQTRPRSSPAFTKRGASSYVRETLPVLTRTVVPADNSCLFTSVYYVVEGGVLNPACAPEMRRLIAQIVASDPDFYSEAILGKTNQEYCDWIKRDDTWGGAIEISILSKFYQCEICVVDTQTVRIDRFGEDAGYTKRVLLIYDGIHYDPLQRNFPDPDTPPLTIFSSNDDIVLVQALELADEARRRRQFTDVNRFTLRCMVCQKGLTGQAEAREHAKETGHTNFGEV
In short: as §1

Measured: log2 ratio of Biotin-Ahx-Ub-VS probe labelling

Sequence of UniProt O00507 (O00507 whole entry): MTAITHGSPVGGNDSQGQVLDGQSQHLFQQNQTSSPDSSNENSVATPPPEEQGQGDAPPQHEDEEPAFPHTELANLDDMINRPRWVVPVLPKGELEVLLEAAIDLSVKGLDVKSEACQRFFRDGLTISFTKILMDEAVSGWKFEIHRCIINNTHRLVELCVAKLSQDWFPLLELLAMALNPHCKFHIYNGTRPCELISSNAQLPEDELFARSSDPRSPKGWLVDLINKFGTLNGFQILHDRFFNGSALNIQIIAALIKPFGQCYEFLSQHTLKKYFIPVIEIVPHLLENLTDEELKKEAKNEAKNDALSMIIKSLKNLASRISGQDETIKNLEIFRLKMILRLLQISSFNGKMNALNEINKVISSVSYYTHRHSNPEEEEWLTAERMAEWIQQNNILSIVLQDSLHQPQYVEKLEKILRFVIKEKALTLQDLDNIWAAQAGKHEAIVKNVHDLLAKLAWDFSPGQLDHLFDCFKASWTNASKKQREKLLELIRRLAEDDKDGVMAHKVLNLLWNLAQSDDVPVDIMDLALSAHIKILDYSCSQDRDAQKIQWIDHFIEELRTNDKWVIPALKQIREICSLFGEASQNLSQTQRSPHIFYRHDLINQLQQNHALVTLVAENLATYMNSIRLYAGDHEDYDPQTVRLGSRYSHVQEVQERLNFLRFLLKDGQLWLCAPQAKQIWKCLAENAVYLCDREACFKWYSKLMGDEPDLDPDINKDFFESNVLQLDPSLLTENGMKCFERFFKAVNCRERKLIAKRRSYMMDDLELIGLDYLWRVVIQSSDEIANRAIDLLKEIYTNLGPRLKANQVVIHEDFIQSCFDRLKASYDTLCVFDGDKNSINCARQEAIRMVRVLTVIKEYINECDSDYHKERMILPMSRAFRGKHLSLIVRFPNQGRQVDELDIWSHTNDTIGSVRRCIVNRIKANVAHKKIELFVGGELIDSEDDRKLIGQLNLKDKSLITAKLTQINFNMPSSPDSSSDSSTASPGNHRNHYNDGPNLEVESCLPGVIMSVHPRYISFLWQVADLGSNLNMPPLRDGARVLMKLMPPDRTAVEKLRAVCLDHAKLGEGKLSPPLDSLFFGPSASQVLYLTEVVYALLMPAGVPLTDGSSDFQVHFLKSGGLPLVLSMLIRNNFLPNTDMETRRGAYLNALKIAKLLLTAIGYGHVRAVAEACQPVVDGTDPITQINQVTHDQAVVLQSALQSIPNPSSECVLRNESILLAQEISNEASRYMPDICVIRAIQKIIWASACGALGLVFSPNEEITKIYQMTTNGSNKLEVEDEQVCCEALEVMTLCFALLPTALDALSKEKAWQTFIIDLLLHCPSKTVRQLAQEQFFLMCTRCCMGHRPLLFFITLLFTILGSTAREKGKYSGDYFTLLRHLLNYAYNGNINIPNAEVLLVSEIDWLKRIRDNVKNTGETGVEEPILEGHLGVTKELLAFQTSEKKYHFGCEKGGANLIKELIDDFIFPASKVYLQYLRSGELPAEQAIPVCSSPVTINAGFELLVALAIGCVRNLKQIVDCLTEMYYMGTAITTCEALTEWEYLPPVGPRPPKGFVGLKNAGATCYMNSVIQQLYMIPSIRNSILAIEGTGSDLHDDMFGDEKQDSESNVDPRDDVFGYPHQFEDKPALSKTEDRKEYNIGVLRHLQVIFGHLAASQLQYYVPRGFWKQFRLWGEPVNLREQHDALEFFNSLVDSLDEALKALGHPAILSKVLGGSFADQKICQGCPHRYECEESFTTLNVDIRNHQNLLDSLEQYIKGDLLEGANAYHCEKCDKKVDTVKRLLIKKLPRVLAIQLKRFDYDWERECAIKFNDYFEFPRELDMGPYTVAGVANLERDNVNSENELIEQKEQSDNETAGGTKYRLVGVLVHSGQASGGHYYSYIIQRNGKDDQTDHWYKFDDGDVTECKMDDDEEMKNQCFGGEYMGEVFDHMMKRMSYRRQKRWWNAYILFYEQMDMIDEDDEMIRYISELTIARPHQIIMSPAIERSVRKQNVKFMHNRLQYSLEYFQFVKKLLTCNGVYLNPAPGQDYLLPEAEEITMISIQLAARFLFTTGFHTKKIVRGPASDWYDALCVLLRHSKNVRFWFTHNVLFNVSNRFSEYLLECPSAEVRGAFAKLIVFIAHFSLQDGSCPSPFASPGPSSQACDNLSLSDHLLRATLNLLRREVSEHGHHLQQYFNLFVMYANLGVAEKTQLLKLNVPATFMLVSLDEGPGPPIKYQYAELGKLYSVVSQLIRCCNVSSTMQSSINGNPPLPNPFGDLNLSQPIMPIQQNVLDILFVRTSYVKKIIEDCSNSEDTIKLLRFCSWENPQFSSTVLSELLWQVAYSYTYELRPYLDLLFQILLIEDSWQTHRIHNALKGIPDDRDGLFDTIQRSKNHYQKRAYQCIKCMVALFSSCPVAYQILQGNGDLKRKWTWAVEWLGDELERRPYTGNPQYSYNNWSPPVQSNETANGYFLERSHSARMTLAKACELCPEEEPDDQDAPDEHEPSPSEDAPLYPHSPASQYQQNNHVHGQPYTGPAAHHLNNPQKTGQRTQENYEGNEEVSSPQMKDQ
Sequence of UniProt O00487 (O00487 whole entry): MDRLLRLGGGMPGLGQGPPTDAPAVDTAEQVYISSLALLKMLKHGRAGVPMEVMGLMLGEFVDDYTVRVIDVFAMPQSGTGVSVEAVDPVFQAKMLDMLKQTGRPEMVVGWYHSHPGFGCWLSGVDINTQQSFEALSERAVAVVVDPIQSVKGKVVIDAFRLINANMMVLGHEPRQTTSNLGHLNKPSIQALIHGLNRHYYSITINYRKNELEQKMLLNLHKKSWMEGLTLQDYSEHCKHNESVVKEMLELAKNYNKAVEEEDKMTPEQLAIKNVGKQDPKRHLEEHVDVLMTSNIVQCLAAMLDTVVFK
Sequence of UniProt P51784 (P51784 whole entry): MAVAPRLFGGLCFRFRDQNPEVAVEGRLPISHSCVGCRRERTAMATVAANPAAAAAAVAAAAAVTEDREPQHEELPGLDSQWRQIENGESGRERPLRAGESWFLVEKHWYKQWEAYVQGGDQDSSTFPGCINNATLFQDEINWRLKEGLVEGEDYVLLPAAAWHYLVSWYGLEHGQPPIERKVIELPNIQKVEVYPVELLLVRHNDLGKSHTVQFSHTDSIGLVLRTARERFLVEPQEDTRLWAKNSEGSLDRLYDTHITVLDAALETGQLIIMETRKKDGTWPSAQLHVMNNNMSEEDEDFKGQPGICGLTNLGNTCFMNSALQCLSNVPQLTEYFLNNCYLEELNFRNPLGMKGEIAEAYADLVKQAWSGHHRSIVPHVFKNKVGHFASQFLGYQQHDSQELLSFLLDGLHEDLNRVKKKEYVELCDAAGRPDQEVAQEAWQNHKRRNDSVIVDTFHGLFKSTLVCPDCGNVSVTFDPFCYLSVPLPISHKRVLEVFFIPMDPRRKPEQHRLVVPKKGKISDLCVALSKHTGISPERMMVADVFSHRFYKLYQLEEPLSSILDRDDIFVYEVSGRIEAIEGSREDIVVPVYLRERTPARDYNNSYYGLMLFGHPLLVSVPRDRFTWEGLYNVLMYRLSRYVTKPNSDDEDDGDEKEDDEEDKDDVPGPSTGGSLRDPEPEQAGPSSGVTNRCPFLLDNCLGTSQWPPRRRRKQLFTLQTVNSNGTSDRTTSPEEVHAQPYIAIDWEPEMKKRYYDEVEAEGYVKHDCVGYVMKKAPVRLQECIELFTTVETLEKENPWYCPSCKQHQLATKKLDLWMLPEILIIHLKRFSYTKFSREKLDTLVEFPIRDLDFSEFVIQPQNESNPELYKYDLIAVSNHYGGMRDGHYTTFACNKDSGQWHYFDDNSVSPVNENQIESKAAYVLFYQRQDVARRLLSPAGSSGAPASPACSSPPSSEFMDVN

O=C(CCl)NCc1ccc(Cl)cc1
inactive: USP9X 0.00725 | UniProt O00487 -0.0216 | UniProt O00507 0.318 | UniProt P51784 0.0262 | UniProt Q5T2D3 -0.0567 | UniProt Q8TE49 -0.395 | UniProt Q9P2H5 0.00401 | UniProt Q9UGI0 -0.0432 | YOD1 0.238
